Hits are enriched below; roughly 8.3% of the tested compounds scored in any of these assays.
LASV entry inh = blocks Lassa virus binding to or entry into cells; Lassa virus pseudotype entry inhibition, cell reporter; Potency, µM (top dose mostly 37.9 µM), without a hit: at the highest dose activity change, negative = inhibition, actives largely listed as inhibitors; 1.2% of 300,000 active; calls by dose curve; tested in HEK293 cells; note: potency is the fitted concentration of half-maximal effect; nearly all actives have a fitted effect of over 50% in size
HCV inhibitor = HCV inhibition | Huh7.5.1 HCVcc-Cre infection, luciferase reporter, 44 h | Potency, µM (highest dose often 41.8 µM), for inactives: top-dose activity change, negative = inhibition, most hits filed as inhibitors | 3.4% of 340,000 active | AID 651820; note: potency is the fitted concentration of half-maximal effect
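After 44 h co-culture of compound, cells and HCVcc-Cre (~0.5 moi), substrate is added for 15 min at room temperature and luciferase measured over 15 sec. Cells were seeded at 1,000/well and pre-cultured 4 h.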
Giardia FBPA inh = blocks Giardia fructose-bisphosphate aldolase activity | 0.71% of 290,000 active | AID 2451 | Potency, µM (series often up to 59.6 µM), for the others: top-dose activity, negative = inhibition, usual class: inhibitors | purified Giardia FBPA | A8B2U2; note: potency is the fitted concentration of half-maximal effect; nearly all actives have a fitted effect of over 55% in size
Target sequence (A8B2U2 whole entry, looked up): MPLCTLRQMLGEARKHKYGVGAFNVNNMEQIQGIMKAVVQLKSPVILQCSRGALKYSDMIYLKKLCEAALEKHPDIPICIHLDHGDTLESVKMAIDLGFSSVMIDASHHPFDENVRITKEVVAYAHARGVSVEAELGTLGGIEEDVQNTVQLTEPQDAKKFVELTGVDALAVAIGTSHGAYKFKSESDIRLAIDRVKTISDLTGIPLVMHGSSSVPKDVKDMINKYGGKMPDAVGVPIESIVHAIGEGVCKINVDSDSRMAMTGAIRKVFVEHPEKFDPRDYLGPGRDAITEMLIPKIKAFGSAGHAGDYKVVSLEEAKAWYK
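Giardia FBPA (40 nM reagent) was preincubated 10 min at RT with compound (up to 57.5 uM final), then substrate plus GAPDH/TPI/NAD/arsenate coupling system with diaphorase/resazurin was added; resorufin fluorescence (525/598 nm) was read after 20 min.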
MARV entry inh = Marburg virus entry inhibition; Marburg virus pseudotyped entry inhibition, cell reporter; Potency, µM (highest dose often 37.8 µM), for the others: top-dose activity change, negative = inhibition, hits mostly inhibitors; 1.8% of 300,000 active; calls by dose curve; tested in HEK293 cells; note: potency is the fitted concentration of half-maximal effect
FMDV antiviral = blocks foot and mouth disease virus; FMDV antiviral cell-based qHTS; Potency, µM (titrated, usually from 57.9 µM), for the others: top-dose activity change, negative = inhibition, hits mostly inhibitors; 1.2% of 410,000 active; calls by dose curve; tested in HEK293T cells; note: read-out not given here; potency is the fitted concentration of half-maximal effect; nearly all actives have a fitted effect of over 45% in size
HCMV antiviral = blocks human cytomegalovirus replication. activity change, negative = inhibition, % at 57.5 µM. HFF cells, HCMV-luciferase reporter, 72 h; hits give low values. 4.5% of 410,000 active. AID 1259415; in the data active = activity change below about -60%; inconclusive = no clear call, values can overlap the other calls; inactive = above about -39%
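HFF cells seeded 16 h at 37C, treated with compounds, infected with luciferase-reporter HCMV at MOI 1 PFU/cell; luciferase read at 72 h post infection, normalized to buffer-only and Salinomycin controls.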
The depositor's hits bear a star; [ ] = another dose, or the depositor's remark. Unless noted, calls come from the whole dose curve; as a rule, active = well fitted curve in the direction sought with a large enough effect; inconclusive = small, poorly fitted or top-dose-only effect, or another doubt; inactive = no such curve, though single readings can be large; an effect the other way counts as inactive or inconclusive. % is set by controls: 0 for no effect and ±100 for the full control effect.

How did CCC(CO)Oc1cc(NCc2cccc(OC)c2)c2ncn(C(C)C)c2c1 (centres undefined) do in these assays?
HCV inhibitor: 2µM*; FMDV antiviral: 3%; HCMV antiviral: -5

Results for O=C(N/N=C/c1ccc([N+](=O)[O-])o1)C(O)c1ccccc1 (centres undefined) ?
HCV inhibitor: inconclusive; Giardia FBPA inh: -12%; FMDV antiviral: -4%; HCMV antiviral: -60*

What do the screens show for `COC(=O)[C@H](Cc1ccccc1)N(Cc1ccccc1)S(=O)(=O)N(Cc1ccccc1)[C@@H](Cc1ccccc1)C(=O)OC`?
HCV inhibitor: -17%[8.37 µM]; FMDV antiviral: inconclusive; HCMV antiviral: -96*

How did O=C1CCCC1C(O)c1ccc2ccccc2c1 (centres undefined) do in these assays?
Giardia FBPA inh: 2%; MARV entry inh: inconclusive

Results for Cc1ccc(OCC(=O)NC2CC(C)(C)NC(C)(C)C2)c(C)c1 ?
LASV entry inh: -21%[46.1 µM]; HCV inhibitor: -3%; Giardia FBPA inh: 2%; MARV entry inh: -4%[46.1 µM]; FMDV antiviral: -15%; HCMV antiviral: -4

Results for CC(C)c1ccc(NC(=O)c2ccc3c(c2)CCCN3S(C)(=O)=O)cc1 ?
LASV entry inh: -24%[46.1 µM]; MARV entry inh: inconclusive; FMDV antiviral: 10µM*; HCMV antiviral: -74*

How did Cc1cc(C)cc(NC(=O)Cn2nnc(C(=O)Nc3cc(C)cc(C)c3)c2N)c1 do in these assays?
LASV entry inh: -17%[46.1 µM]; MARV entry inh: -30%[46.1 µM]; FMDV antiviral: -11%; HCMV antiviral: -83*

What do the screens show for `Cc1cccc(C(=O)N2CCc3cc(CNC(=O)c4ccco4)ccc32)c1`?
LASV entry inh: 20%[46.1 µM]; FMDV antiviral: 28µM*; HCMV antiviral: -38

How did Cc1ccc(Cn2c(CNS(=O)(=O)c3c(C)cc(C)cc3C)nc3cccnc32)cc1 do in these assays?
LASV entry inh: 5%[46.1 µM]; FMDV antiviral: 55%; HCMV antiviral: 74

Results for Cc1ccc(-c2nnc(Nc3ccc4c(c3)OCO4)c3ccccc23)cc1S(=O)(=O)NCCO ?
LASV entry inh: -16%; HCV inhibitor: -12%; Giardia FBPA inh: -14%; MARV entry inh: -15%; FMDV antiviral: inconclusive; HCMV antiviral: -94*

Results for O=C1Nc2ccccc2/C1=C/c1cccnc1 ?
LASV entry inh: inconclusive; HCV inhibitor: inconclusive; Giardia FBPA inh: -4%; MARV entry inh: inconclusive; FMDV antiviral: -30%; HCMV antiviral: -18

Results for COC(=O)c1cc(NC(=O)CN(c2cccc(OC)c2)S(=O)(=O)c2ccccc2)ccc1Cl ?
LASV entry inh: 10µM*; HCV inhibitor: inconclusive; Giardia FBPA inh: -7%; MARV entry inh: 16µM*; FMDV antiviral: inconclusive; HCMV antiviral: inconclusive

What do the screens show for `O=C(CCCOc1ccc(Cl)cc1Cl)N/N=C/c1ccc(Cl)cc1`?
LASV entry inh: inconclusive; HCV inhibitor: 3%; Giardia FBPA inh: -16%; MARV entry inh: inconclusive; FMDV antiviral: -3%; HCMV antiviral: 24

How did CCOc1ccc(CCNC(=O)Cn2c(-c3cccs3)cc3ccccc32)cc1 do in these assays?
LASV entry inh: -20%[46.1 µM]; FMDV antiviral: -1%; HCMV antiviral: -17

Results for O=C(Cc1ccc(Cl)cc1)N/N=C/c1ccccc1 ?
HCV inhibitor: 5%; Giardia FBPA inh: 5%; FMDV antiviral: 5%; HCMV antiviral: -68*

How did Clc1ccc(Sc2cc(Cl)c(Cl)cc2Cl)cc1 do in these assays?
Giardia FBPA inh: -2%

Results for CCc1ccc(N2CC(C)Cn3c2nc2c3c(=O)[nH]c(=O)n2C)cc1 (centres undefined) ?
LASV entry inh: inconclusive; HCV inhibitor: 25µM*; Giardia FBPA inh: 4%; MARV entry inh: -10%[46.1 µM]; FMDV antiviral: -22%; HCMV antiviral: 15

Results for O=S(=O)(c1ccccc1)N1N=C(c2ccccc2)CC1c1ccccc1 (centres undefined) ?
LASV entry inh: 0%; HCV inhibitor: -27%; Giardia FBPA inh: -2%; MARV entry inh: inconclusive; FMDV antiviral: -22%; HCMV antiviral: -74*

How did CC1CCCN(S(=O)(=O)c2cc(C(=O)NCc3ccco3)ccc2Cl)C1 (centres undefined) do in these assays?
HCV inhibitor: inconclusive; FMDV antiviral: 3%; HCMV antiviral: -13

Results for CN(C)c1ccc(C(=S)Nc2ccccc2)cc1 ?
LASV entry inh: inconclusive; HCV inhibitor: 5%; Giardia FBPA inh: 1%; MARV entry inh: 14µM*; FMDV antiviral: 12%; HCMV antiviral: -65*

Results for Cc1onc(-c2ccccc2)c1C(=O)Nc1ccc(OC(C)C)cc1 ?
HCV inhibitor: -15%; Giardia FBPA inh: -1%; FMDV antiviral: 0.71µM*; HCMV antiviral: -29

What do the screens show for `CCOc1ccccc1NC(=O)CN(c1ccc(OC)cc1OC)S(=O)(=O)c1ccccc1[N+](=O)[O-]`?
LASV entry inh: 1%[46.1 µM]; HCV inhibitor: -20%; Giardia FBPA inh: -1%; MARV entry inh: 10µM*; FMDV antiviral: 13%; HCMV antiviral: inconclusive

What do the screens show for `Nc1nc(N)c(N=Nc2ccc(Cl)cc2)c(=O)[nH]1`?
HCV inhibitor: 5.6µM*; Giardia FBPA inh: 1%; FMDV antiviral: 32%; HCMV antiviral: 37

Results for Cc1[nH]n(-c2ccccc2)c(=O)c1N=Nc1ccc2c(c1)OCCO2 ?
HCV inhibitor: 1%; Giardia FBPA inh: -28%; FMDV antiviral: 69%; HCMV antiviral: 28

What do the screens show for `CC(=O)c1c(C)[nH]c(C(=O)OCC(=O)NCCCc2ccccc2)c1C`?
HCV inhibitor: inconclusive; FMDV antiviral: -28%; HCMV antiviral: -13

What do the screens show for `O=C(CSc1nc2c([nH]c3ccccc32)c(=O)n1-c1ccc(F)cc1)NC1CCCCC1`?
LASV entry inh: 0%[46.1 µM]; FMDV antiviral: -26%; HCMV antiviral: -22

Results for Cc1ccc(NC(=O)C2CCC2)cc1S(=O)(=O)N1CCCCCC1 ?
LASV entry inh: inconclusive; HCV inhibitor: -16%; MARV entry inh: -21%[46.1 µM]; FMDV antiviral: -14%; HCMV antiviral: -31

How did Cc1ccccc1NC(=O)CN1CCN(Cc2ccccc2)CC1 do in these assays?
LASV entry inh: -5%; HCV inhibitor: 7%; Giardia FBPA inh: 4%; MARV entry inh: -3%; FMDV antiviral: -1%; HCMV antiviral: -4

Results for O=C1C(=O)N(C2CCN(C(=O)c3ccccc3F)CC2)CCN1Cc1ccc(F)cc1 ?
LASV entry inh: inconclusive; FMDV antiviral: -16%; HCMV antiviral: 13

What do the screens show for `COCCn1c(SCC(=O)Nc2nc(C)c(Cl)cc2Cl)nc2ccccc21`?
LASV entry inh: 23µM*; HCV inhibitor: -22%; Giardia FBPA inh: 5%; MARV entry inh: inconclusive; FMDV antiviral: -2%; HCMV antiviral: inconclusive
